Source: PubChem BioAssay (National Center for Advancing Translational Sciences (NCATS))
AMA1 RON2 block = qHTS for Inhibitors of AMA1-RON; Towards Development of Antimalarial Drug Lead: Primary Screen | Plasmodium falciparum AMA1 (3D7) - RON2 peptide interaction | actives 0.2% (n = 360,000) | AlphaScreen AMA1-biotinylated RON2 peptide binding | Potency, µM (top dose mostly 58.2 µM), inactives show top-dose activity change, negative = inhibition, actives largely listed as inhibitors;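 also: 0% = vehicle wells and -100% = peptide control; nearly all actives have a fitted effect of over 45% in size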
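AMA1 (3D7) with his tag at 25 nM final met compounds first, then biotinylated RON2 peptide at 25 nM; detection used donor plus acceptor beads, 10 µg/mL apiece, read by AlphaScreen after 30 min at room temperature.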
Vaccinia mCherry = qHTS for Stage-Specific Inhibitors of Vaccinia Orthopoxvirus: mCherry Reporter Primary qHTS. Vaccinia virus mCherry reporter infection, fluorescence. Potency, µM (top dose mostly 36.5 µM), without a hit: at the highest dose activity change, negative = inhibition, hits mostly inhibitors. actives 0.63% (n = 310,000); calls by dose curve; tested in A549 cells; also: nearly all actives have a fitted effect of over 35% in size
Pf growth 48h = Primary qHTS for delayed death inhibitors of the malarial parasite plastid, 48 hour incubation | actives 5.9% (n = 310,000) | P. falciparum luciferase growth in erythrocytes, 48 h | Potency, µM (doses to about 28.7 µM), for the others: top-dose activity change, negative = inhibition, usual class: inhibitors | AID 504832, 2011
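Compounds are pin-transferred into medium, infected erythrocytes (2% hematocrit, 0.1% parasitemia final) are added, and plates sit one parasite generation at 37 C in 5% CO2. Detection reagent is then added and luminescence measured.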
Vaccinia Venus = qHTS for Stage-Specific Inhibitors of Vaccinia Orthopoxvirus: Venus Reporter Primary qHTS | Vaccinia virus Venus reporter expression, fluorescence | AID 720580, 2013 | actives 0.46% (n = 330,000) | Potency, µM (doses to about 36.5 µM), for inactives: at the highest dose activity change, negative = inhibition, usual class: inhibitors; calls by dose curve; tested in A549 cells; also: nearly all actives have a fitted effect of over 30% in size
Pf growth 96h = Primary qHTS for delayed death inhibitors of the malarial parasite plastid, 96 hour incubation. P. falciparum luciferase reporter growth, 96 h. Potency, µM (titrated, usually from 28.7 µM), for the others: at the top dose activity change, negative = inhibition, most hits filed as inhibitors. actives 6.9% (n = 320,000)
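Plates of compound plus infected erythrocytes (2% hematocrit, 0.05% parasitemia final) incubate 96 hours, 37 C, 5% CO2. Detection reagent added; reduced luminescence from the parasites' luciferase reporter flags inhibition.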
* hit, by the source's call; [ ] = remark or other dose. The list is not random: actives were taken first. Their share in the collection is about 8.7%. Unless noted, calls follow the shape of the dose curve; as a rule, active = well fitted curve in the direction sought with a large enough effect; inconclusive = small, poorly fitted or top-dose-only effect, or another doubt; inactive = no such curve, though single readings can be large; an effect the other way counts as inactive or inconclusive. Unless noted, % is scaled to controls: 0 for no effect and ±100 for the full control effect; potency is read from the fitted curve at half-maximal effect.

`COC(=O)c1ccc(OC)c(CSc2nnc(COc3ccccc3)o2)c1` gave AMA1 RON2 block 18.8%, Pf growth 48h -3.0% and Pf growth 96h -8.7%.
`Cc1ccc(CN2CCNC(=O)C2CC(=O)N(C)C(C2CC2)C2CC2)o1` (centres undefined) gave AMA1 RON2 block 3.0%, Vaccinia mCherry -23.0%, Pf growth 48h 31.3%, Vaccinia Venus -1.2% and Pf growth 96h 13.1µM*.
`COCC(C)n1c(SCC(=O)N2CC(=O)Nc3ccccc32)nc2ccccc2c1=O` (centres undefined) gave AMA1 RON2 block -5.8%, Pf growth 48h 13.1µM* and Pf growth 96h inconclusive.
Screening O=C(O)c1ccc(NC2=C/C(=N/S(=O)(=O)c3cccs3)c3ccccc3C2=O)cc1 returned AMA1 RON2 block inconclusive, Vaccinia mCherry -6.2% and Vaccinia Venus 7.9%.
`C#CCOCCOCCOCCNc1nc(N2CCN(C(=O)CCCCCCCCCCNC(=O)[C@H](CO)n3cc(CCCCCN)nn3)CC2)nc(N2CCN(C(=O)CCCCCCCCCCNC(=O)[C@H](CCCN=C(N)N)n3cc(C[C@@H](C)CC)nn3)CC2)n1` gave Pf growth 48h 3.29µM* and Pf growth 96h 2.62µM*.
`CCNC(=O)c1ccc(NC(=O)CC2SC(N3CCCCC3)=NC2=O)cc1` (centres undefined) gave AMA1 RON2 block -10.2%, Pf growth 48h 15.4% and Pf growth 96h 0.5%.
For COc1cccc(CNC(=O)C2=C(C)C(=O)OC23CCN(C(C)=O)CC3)c1OC the results were Vaccinia mCherry -2.2% and Vaccinia Venus -2.5%.
For CC(=O)Nc1ccc2ccccc2c1[N+](=O)[O-] the results were AMA1 RON2 block -1.3%, Vaccinia mCherry inactive and Vaccinia Venus -12.1%.
Screening CCOC(=O)C1=C(CC)NC2=C(C(=O)CCC2)C1c1ccc(OC)c(OC)c1 (centres undefined) returned AMA1 RON2 block -11.9%, Vaccinia mCherry -18.3%, Pf growth 48h 7.38µM* and Vaccinia Venus -11.3%.
For CCN1C(=O)[C@@H]2[C@@H](c3ccc(SC4CCCCC4)cc3)N3CCC[C@@]3(C(=O)OC)[C@@H]2C1=O the results were AMA1 RON2 block -28.1%, Vaccinia mCherry -9.5%, Pf growth 48h 13.1µM*, Vaccinia Venus -11.9% and Pf growth 96h 9.28µM*.
Screening CCCCOc1ccc(-c2nc(SCC(N)=O)n[nH]2)cc1 returned AMA1 RON2 block -5.2%, Pf growth 48h 100.6% and Pf growth 96h 186.2%.
Screening CC(C)(C)c1ccc(C(=O)C[n+]2cc(Br)cc(Br)c2)cc1 returned Vaccinia mCherry -11.4% and Vaccinia Venus -10.1%.
Screening CC(O)[C@H]1CN=C(N)N1CCCCC1CCCCC1 (some centres undefined) returned AMA1 RON2 block 3.4%, Vaccinia mCherry -26.2%, Pf growth 48h 9.28µM*, Vaccinia Venus -16.8% and Pf growth 96h 3.29µM*.
CCC/C(O)=C1\C(=O)CC(c2ccccc2)CC1=NCCc1c(C)[nH]c2ccc(C)cc12 (centres undefined) was read as AMA1 RON2 block -4.5%, Vaccinia mCherry inactive, Pf growth 48h 1.85µM*, Vaccinia Venus -10.9% and Pf growth 96h inconclusive.
COc1ccc(NC(=O)Nc2cccc(NC(C)=O)c2)c(OC)c1 was read as AMA1 RON2 block -0.1%, Vaccinia mCherry inactive, Pf growth 48h 11.1%, Vaccinia Venus 7.0% and Pf growth 96h 11.7µM*.
Screening Cc1ccc(NC(=O)c2cc(NC(=O)c3ccco3)ccc2N2CCCCC2)cc1 returned AMA1 RON2 block 0.0%, Vaccinia mCherry -18.7%, Pf growth 48h 6.57µM*, Vaccinia Venus -5.7% and Pf growth 96h -29.1%.
Screening Cc1nc2ccc(S(=O)(=O)N(C)CC(=O)Nc3ccc(C(C)C)cc3)cc2s1 returned Vaccinia mCherry -10.5% and Vaccinia Venus -7.7%.
`COc1cccc(NC(=O)CSc2nc3c(c(=O)n2C)SC(C)C3)c1` (centres undefined) gave AMA1 RON2 block -1.5%, Vaccinia mCherry -10.9%, Pf growth 48h 11.7µM*, Vaccinia Venus -17.6% and Pf growth 96h 9.28µM*.
`CCOC(=O)CN1C(=O)C(Sc2n[nH]c(-c3ccc(C)cc3)n2)CCc2ccccc21` (centres undefined) gave AMA1 RON2 block -5.2%, Vaccinia mCherry inconclusive, Pf growth 48h inconclusive, Vaccinia Venus -29.1% and Pf growth 96h 11.7µM*.
`COc1cc(OC)c(NC(=O)C(=O)CC(=O)c2ccc(C)cc2C)cc1Cl` gave AMA1 RON2 block 9.2%, Vaccinia mCherry inconclusive, Pf growth 48h inconclusive, Vaccinia Venus 2.0% and Pf growth 96h 3.29µM*.
`Cn1c(=O)[nH]c(=O)c2c1nc(SCCN1CCCCC1)n2Cc1ccccc1` gave AMA1 RON2 block 33.6%, Vaccinia mCherry -18.0%, Pf growth 48h inconclusive, Vaccinia Venus -11.3% and Pf growth 96h -21.8%.
`Nc1nc(-c2ccc3ccccc3c2)cs1` gave AMA1 RON2 block -6.7%, Vaccinia mCherry -22.6%, Pf growth 48h 340.2%, Vaccinia Venus -20.1% and Pf growth 96h inconclusive.
Screening CCOC(=O)C(C)Oc1cccc2c(=O)n(CC(=O)NCc3ccc4c(c3)OCO4)ccc12 (centres undefined) returned AMA1 RON2 block 4.5%, Vaccinia mCherry 100µM*, Vaccinia Venus inconclusive and Pf growth 96h inconclusive.
Cc1ccc(N=Cc2ccc(N(C)C)cc2)cc1 was read as AMA1 RON2 block -3.2%, Pf growth 48h 60.3%, Vaccinia Venus 3.55µM* and Pf growth 96h 15.2%.
Screening CCN(CC)CCn1c(NC(=O)c2ccccc2O)nc2ccccc21 returned AMA1 RON2 block 122.2%, Pf growth 48h -73.6% and Pf growth 96h 15.8%.
CCC(=O)N1CCN(c2nc3c(C)cccc3s2)CC1 was read as Vaccinia mCherry -14.6% and Vaccinia Venus -16.2%.
Screening CC(=O)Nc1sc2c(c1C(c1ccccc1)N1CCOCC1)CCCC2 (centres undefined) returned AMA1 RON2 block 13.5%, Vaccinia mCherry -19.5%, Pf growth 48h inconclusive and Vaccinia Venus -17.5%.
COc1ccccc1CN1CCC2(CCC(CNC(=O)c3ccccc3N(C)C)O2)CC1 (centres undefined) was read as Vaccinia mCherry -15.9% and Vaccinia Venus -2.1%.
For COc1c(O)ccc(/C=C(\C#N)c2nc3ccccc3[nH]2)c1[N+](=O)[O-] the results were AMA1 RON2 block 43.1%, Vaccinia mCherry inactive, Pf growth 48h 7.6%, Vaccinia Venus 0.9% and Pf growth 96h 4.15µM*.
